From PubChem BioAssay (EPA / NIEHS) come the findings set out here.

Structures are written as SMILES. Active and inactive are the calls of the source. Rule for the calls: active = hit-call score of the fitted dose curve at least 0.9, where 1 is the maximum; inactive = score below 0.9.

Settings in all cases: mRNA level, 48 h; actives raise or lower the signal
Read-out in test [1]: cysteine-aspartic acid protease (CASP8), CASP8 (gene 841)
Put plainly: LTEA_HepaRG_CASP8: Life Technologies and Expression Analysis (LTEA) Assay for cysteine-aspartic acid protease (CASP8) using HepaRG (AID 2283480). Summed up:
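Concentration-response in duplicate up to 100 uM (half-log steps, 0.5% DMSO) on differentiated HepaRG cultures for 48 h. Expression change of CASP8 mRNA is determined by TaqMan qRT-PCR with housekeeping-gene normalization.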

Read-out in test [2]: Cytochrome P450 (CYP2B6), CYP2B6 (gene 1555)
In words: LTEA_HepaRG_CYP2B6: Life Technologies and Expression Analysis (LTEA) Assay for Cytochrome P450 (CYP2B6) using HepaRG (AID 2283481). Summed up: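 Using 48 h treatment of HepaRG cells in serum-free induction medium, concentrations spanned half-log steps from 100 uM in 0.5% DMSO vehicle. CYP2B6 mRNA induction or loss is scored by qRT-PCR against DMSO.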

Read-out in test [3]: Cytochrome P450 2C19 (Homo sapiens) (UniProt P33261)
Put plainly: LTEA_HepaRG_CYP2C19: Life Technologies and Expression Analysis (LTEA) Assay for CYP2C19 using HepaRG (AID 2283482). In short, it runs like this:
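Human HepaRG liver cells received test chemicals for 48 h (highest 100 uM, half-log dilutions in 0.5% DMSO). CYP2C19 mRNA induction or loss is read by multiplexed qRT-PCR and fitted in both directions versus vehicle.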

Read-out in another test: CYP2C8 (gene 1558)
In words: LTEA_HepaRG_CYP2C8: Life Technologies and Expression Analysis (LTEA) Assay for CYP2C8 using HepaRG (AID 2283483). In short, it runs like this: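 This is a transcriptional endpoint in HepaRG cultures: 48 h exposure, highest concentration 100 uM. CYP2C8 mRNA is quantified by TaqMan qRT-PCR.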

Read-out in the next test: CYP2C9 (gene 1559)
In words: LTEA_HepaRG_CYP2C9: Life Technologies and Expression Analysis (LTEA) Assay for CYP2C9 using HepaRG (AID 2283484). In short, it runs like this: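 Eight-point concentration-response (highest 100 uM, half-log dilutions) in HepaRG cells for 48 h; CYP2C9 expression by qRT-PCR normalized to ACTB, GAPDH, POLR2A. Bidirectional fit, DMSO baseline.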

Read-out in the next test: CYP2E1 (gene 1571)
In words: LTEA_HepaRG_CYP2E1: Life Technologies and Expression Analysis (LTEA) Assay for CYP2E1 using HepaRG (AID 2283485). Summed up:
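Readout is qRT-PCR of CYP2E1 mRNA, normalized to three housekeeping genes and fitted bidirectionally against 0.5% DMSO. HepaRG cells were dosed 48 h at eight concentrations, highest 100 uM with half-log dilutions.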

Read-out in another test: CYP4A11 (gene 1579)
In words: LTEA_HepaRG_CYP4A11: Life Technologies and Expression Analysis (LTEA) Assay for CYP4A11 using HepaRG (AID 2283486). Summed up: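 Readout is CYP4A11 mRNA induction or suppression (qRT-PCR, ACTB/GAPDH/POLR2A normalization) in human HepaRG cells after 48 h chemical treatment, concentrations to 100 uM in 0.5% DMSO, fitted bidirectionally against vehicle.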

Read-out in test [4]: Cytochrome P450 3A4 (Homo sapiens) (UniProt P08684)
In words: LTEA_HepaRG_CYP3A4: Life Technologies and Expression Analysis (LTEA) Assay for CYP3A4 using HepaRG (AID 2283487). In short, it runs like this:
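In a human hepatic line (HepaRG), duplicate wells were treated 48 h with up to 100 uM chemical in half-log dilutions. Endpoint: CYP3A4 mRNA induction or loss relative to 0.5% DMSO vehicle, by qRT-PCR.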

Read-out in test [5]: DNA damage-inducible transcript 3 (DDIT3), DDIT3 (gene 1649)
Put plainly: LTEA_HepaRG_DDIT3: Life Technologies and Expression Analysis (LTEA) Assay for DNA damage-inducible transcript 3 (DDIT3) using HepaRG (AID 2283488). In short, it runs like this: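 Cells are human HepaRG liver cells treated for 48 h with eight half-log concentrations up to 100 uM in 0.5% DMSO. Transcript levels come from qRT-PCR normalized to three housekeeping genes, with activity fitted in both directions relative to vehicle.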

Read-out in test [6]: Pro-epidermal growth factor (Homo sapiens) (UniProt P01133)
Put plainly: LTEA_HepaRG_EGF: Life Technologies and Expression Analysis (LTEA) Assay for Epidermal growth factor (EGF) using HepaRG (AID 2283489). In short, it runs like this:
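EGF expression changes in human HepaRG cells are scored by bidirectional fitting relative to 0.5% DMSO controls. Chemicals are tested at eight half-log concentrations up to 100 uM for 48 h in serum-free induction medium.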

Read-out in test [7]: Early growth response protein 1 (EGR1) transcription factor, EGR1 (gene 1958)
Put plainly: LTEA_HepaRG_EGR1: Life Technologies and Expression Analysis (LTEA) Assay for Early growth response protein 1 (EGR1) transcription factor using HepaRG (AID 2283490). Summed up: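 EGR1 expression change in human HepaRG after 48 h chemical exposure, assessed by housekeeping-normalized qRT-PCR; concentration-response up to 100 uM, fitted in both directions against DMSO controls.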

Read-out in test [8]: Ezrin (EZR), EZR (gene 7430)
In words: LTEA_HepaRG_EZR: Life Technologies and Expression Analysis (LTEA) Assay for Ezrin (EZR) using HepaRG (AID 2283491). In short, it runs like this:
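Gain or loss of EZR mRNA is scored relative to 0.5% DMSO in human HepaRG cultures treated 48 h with test chemicals in duplicate, eight half-log concentrations from 100 uM.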

Read-out in test [9]: Cytochrome P450 3A7 (Homo sapiens) (UniProt P24462)
Put plainly: LTEA_HepaRG_CYP3A7: Life Technologies and Expression Analysis (LTEA) Assay for CYP3A7 using HepaRG (AID 2283492). In short, it runs like this: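 Cells were thawed, plated, cultured 48 h, then treated for a further 48 h with chemicals (eight-point half-log series from 100 uM, 0.5% DMSO). RNA was isolated and CYP3A7 expression quantified by qRT-PCR normalised to ACTB, GAPDH and POLR2A.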

Read-out in another test: CYP3A5 (gene 1577)
In words: LTEA_HepaRG_CYP3A5: Life Technologies and Expression Analysis (LTEA) Assay for CYP3A5 using HepaRG (AID 2283493). Summed up: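 Human HepaRG hepatic cells receive 48 h chemical treatment at eight concentrations (half-log steps from 100 uM) in 0.5% DMSO. Expression of CYP3A5 is quantified by Fluidigm qRT-PCR and normalized to three reference genes.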

Read-out in test [10]: Fatty Acid-Binding Protein 1 (FABP1), FABP1 (gene 2168)
Put plainly: LTEA_HepaRG_FABP1: Life Technologies and Expression Analysis (LTEA) Assay for Fatty Acid-Binding Protein 1 (FABP1) using HepaRG (AID 2283494). In short, it runs like this:
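Values reflect bidirectional concentration-response fitting of FABP1 mRNA change against 0.5% DMSO controls. Human HepaRG cultures received eight half-log doses (top 100 uM) for 48 h; expression quantified by TaqMan qRT-PCR with housekeeping-gene normalization.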

Read-out in test [11]: Cytochrome P450 7A1 (Homo sapiens) (UniProt P22680)
In words: LTEA_HepaRG_CYP7A1: Life Technologies and Expression Analysis (LTEA) Assay for Cytochrome P450 7A1 (CYP7A1) using HepaRG (AID 2283496). Summed up: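 HepaRG, 48 h exposure, 8-pt half-log series from 100 uM, 0.5% DMSO vehicle, duplicates. Readout: TaqMan qRT-PCR mRNA vs three housekeeping genes; bidirectional curve fit against DMSO baseline.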

Read-out in test [12]: Glutathione S-Transferase (GSTA2), GSTA2 (gene 2939)
Put plainly: LTEA_HepaRG_GSTA2: Life Technologies and Expression Analysis (LTEA) Assay for Glutathione S-Transferase (GSTA2) using HepaRG (AID 2283497). Summed up:
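Oxidative-stress marker GSTA2 is quantified by TaqMan qRT-PCR in HepaRG cultures treated 48 h across an eight-point range to 100 uM. Expression is normalized to endogenous controls and compared with 0.5% DMSO vehicle.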

Read-out in test [13]: Glutamate-cysteine ligase catalytic (GCLC), GCLC (gene 2729)
Put plainly: LTEA_HepaRG_GCLC: Life Technologies and Expression Analysis (LTEA) Assay for Glutamate-cysteine ligase catalytic (GCLC) using HepaRG (AID 2283498). Summed up: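 Oxidative-stress marker GCLC is measured as mRNA change in human HepaRG liver cells after 48 h chemical treatment in 0.5% DMSO, eight concentrations from 100 uM. Activity is fitted bidirectionally against vehicle.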

Read-out in test [14]: growth arrest and DNA damage 45 (GADD45G), GADD45G (gene 10912)
Put plainly: LTEA_HepaRG_GADD45G: Life Technologies and Expression Analysis (LTEA) Assay for growth arrest and DNA damage 45 (GADD45G) using HepaRG (AID 2283499). Summed up: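 Human hepatic HepaRG line treated 48 h with chemicals (eight concentrations, half-log steps from 100 uM); transcript induction or repression of GADD45G scored by qRT-PCR versus DMSO vehicle.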

Read-out in test [15]: Glutathione S-transferase M3 (GSTM3), GSTM3 (gene 2947)
In words: LTEA_HepaRG_GSTM3: Life Technologies and Expression Analysis (LTEA) Assay for Glutathione S-transferase M3 (GSTM3) using HepaRG (AID 2283501). Summed up:
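Changes in GSTM3 expression, an oxidative-stress marker, were scored by bidirectional curve fitting against 0.5% DMSO vehicle. Human HepaRG cultures received chemicals for 48 h in duplicate, highest concentration 100 uM with half-log dilutions.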

Sequence of Cytochrome P450 3A4 (Homo sapiens) (P08684 whole entry, looked up): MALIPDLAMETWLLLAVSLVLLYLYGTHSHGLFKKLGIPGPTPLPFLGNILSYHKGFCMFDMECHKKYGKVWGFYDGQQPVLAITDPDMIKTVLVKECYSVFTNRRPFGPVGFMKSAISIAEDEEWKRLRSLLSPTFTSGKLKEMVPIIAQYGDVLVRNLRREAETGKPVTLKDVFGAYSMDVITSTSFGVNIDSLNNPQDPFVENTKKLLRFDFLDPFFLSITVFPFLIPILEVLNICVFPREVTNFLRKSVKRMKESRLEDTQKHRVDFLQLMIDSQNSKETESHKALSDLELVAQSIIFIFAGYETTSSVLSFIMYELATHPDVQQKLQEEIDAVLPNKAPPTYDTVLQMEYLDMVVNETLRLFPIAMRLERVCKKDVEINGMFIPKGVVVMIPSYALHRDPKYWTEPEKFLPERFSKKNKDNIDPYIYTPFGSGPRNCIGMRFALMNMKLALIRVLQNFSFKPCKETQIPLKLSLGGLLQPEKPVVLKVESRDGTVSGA
Sequence of Cytochrome P450 3A7 (Homo sapiens) (P24462 whole entry, looked up): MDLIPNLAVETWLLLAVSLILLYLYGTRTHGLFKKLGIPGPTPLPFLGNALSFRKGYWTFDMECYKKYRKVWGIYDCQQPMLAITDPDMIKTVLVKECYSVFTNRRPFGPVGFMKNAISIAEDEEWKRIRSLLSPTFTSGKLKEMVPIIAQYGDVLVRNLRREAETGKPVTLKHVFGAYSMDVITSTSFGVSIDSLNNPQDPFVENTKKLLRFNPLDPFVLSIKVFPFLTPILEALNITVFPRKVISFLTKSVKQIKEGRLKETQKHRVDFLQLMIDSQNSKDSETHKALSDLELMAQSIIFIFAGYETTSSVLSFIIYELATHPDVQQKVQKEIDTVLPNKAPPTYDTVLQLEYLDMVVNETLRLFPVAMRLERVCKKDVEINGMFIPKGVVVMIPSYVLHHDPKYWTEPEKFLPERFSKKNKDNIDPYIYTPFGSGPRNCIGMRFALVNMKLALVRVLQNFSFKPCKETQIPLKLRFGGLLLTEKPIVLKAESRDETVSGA
Sequence of Cytochrome P450 2C19 (Homo sapiens) (P33261 whole entry, looked up): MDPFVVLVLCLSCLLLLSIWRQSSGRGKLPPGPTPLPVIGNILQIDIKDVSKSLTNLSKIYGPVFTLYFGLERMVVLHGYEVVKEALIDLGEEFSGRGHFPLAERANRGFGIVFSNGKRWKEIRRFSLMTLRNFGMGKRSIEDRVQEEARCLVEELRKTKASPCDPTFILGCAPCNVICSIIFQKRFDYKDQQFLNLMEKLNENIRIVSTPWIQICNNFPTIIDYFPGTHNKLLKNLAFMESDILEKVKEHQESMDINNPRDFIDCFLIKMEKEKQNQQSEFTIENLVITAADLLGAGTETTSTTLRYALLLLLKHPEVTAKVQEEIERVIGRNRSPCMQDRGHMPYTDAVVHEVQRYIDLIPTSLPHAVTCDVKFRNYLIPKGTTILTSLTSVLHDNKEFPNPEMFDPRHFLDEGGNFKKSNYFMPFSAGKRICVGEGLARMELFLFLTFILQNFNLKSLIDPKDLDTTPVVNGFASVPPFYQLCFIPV

Usually AC50 stands for the concentration at which the activity in the assay is half-maximal. As to `CCN1CCC2(CC1)COc1cc3c(cc12)N(C(=O)c1ccc(-c2ccc(-c4nnc(C)o4)cc2C)cc1)CC3`, the AC50 in [1] is 21.8 µM (active); in test [2], 28.3 µM (active); in [3] it was 21.9 µM (active); with CYP2C9 (gene 1559), 21.4 µM (active); with CYP2E1 (gene 1571), 17.7 µM (active); with CYP4A11 (gene 1579), 46.8 µM (active). Besides, the AC50 in test [4] is 28 µM (active); in test [5], 11.6 µM (active); in test [7] it was 11.9 µM (active); in the test with CYP3A5 (gene 1577), 16 µM (active); in test [10] it was 21.9 µM (active); in [12], 75.2 µM (active). The AC50 in [13] is 25.4 µM (active); in test [14], 74 µM (active). Moreover, the outcome (in the test with CYP2C8 (gene 1558); in [6]; in test [8]; in [9]; in test [11]; in test [15]) was inactive.
Consider `C=CC(=O)OCCCCCC(C)C`, for which the outcome (in test [1]; in [2]; in [3]; with CYP2C8 (gene 1558); in the test with CYP2C9 (gene 1559); with CYP2E1 (gene 1571)) was inactive. In addition, the compound was called inactive (in the test with CYP4A11 (gene 1579); in test [4]; in test [5]; in test [6]; in test [7]; in test [8]). Moreover, the compound was classed as inactive (in [9]; with CYP3A5 (gene 1577); in test [10]; in test [11]; in test [12]; in test [13]). Also, the outcome in test [14] and in test [15] was inactive.
With `CN(C)N=O`, the result (in test [1]; in [2]; in test [3]; with CYP2C8 (gene 1558); with CYP2C9 (gene 1559); with CYP2E1 (gene 1571)) was inactive. For the same compound, the compound was called inactive (with CYP4A11 (gene 1579); in test [4]; in test [5]; in [6]; in [7]; in test [8]). In addition, the compound was classed as inactive (in test [9]; with CYP3A5 (gene 1577); in test [10]; in [11]; in test [12]; in test [13]). Also, the call in [14] and in test [15] was inactive.
